From PubChem BioAssay (NCATS) come the findings set out here.

Structures are written as SMILES. Inconclusive results are not listed. Active and inactive are the calls of the source. Calls follow the shape of the dose curve; as a rule, active = well fitted curve in the direction sought with a large enough effect; inconclusive = small, poorly fitted or top-dose-only effect, or another doubt; inactive = no such curve, though single readings can be large; an effect the other way counts as inactive or inconclusive.

The first experiment can be described thus: Viability qHTS for spleen associated tyrosine kinase inhibitor (SYKi) drug resistant MV4-11 cells (AID 1963824). Also: nearly all actives have a fitted effect of over 35% in size. Also: potency is read from the fitted curve at half-maximal effect. Conditions: SYKi-resistant MV4-11 viability, CellTiter-Glo, 72 h; series mostly up to 45 µM; viability, % of control: at the top concentration. In short, it runs like this:
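CellTiter-Glo luminescence, read 10 min after reagent addition, reports viability after a 72 hr compound exposure. Cells are an MV4-11 line made resistant to SYK inhibition, seeded at 500 per well onto compound-containing plates.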
Regarding `CCC(C)C1NC(=O)C2CCCN2C(=O)C(CC(C)C)OC(=O)CCNC(=O)C(C)N(C)C(=O)C(C(C)C)N(C)C1=O` (stereo not drawn), the Potency is 5.44 µM (active).

Turning to `CC(=O)O[C@H]1CN2CCC1CC2`, the “viability, % of control” value was 110% (inactive). In the case of `C[C@@H]1C[C@@H](O)[C@]2(O)O[C@@H]3C[C@@]4(C=O)C(CC[C@@H]5C4CC[C@]4(C)[C@@H](C6=CC(=O)OC6)CC[C@]54O)C[C@H]3O[C@@H]2O1` (stereo partly drawn), the Potency was 0.0317 µM (active). The same measure, in the same setting: with `CC1=C[C@H]2O[C@@H]3C[C@H]4OC(=O)/C=C/C=C/C(=O)OCC/C(C)=C/C(=O)OC[C@@]2(CC1)[C@]4(C)[C@]31CO1` the figure was 0.0056 µM (active).

For the compound `CC1C/C=C/C(O)C(O)CC/C=C/c2cc(O)cc(O)c2C(=O)O1` (stereo not drawn), the Potency is 8.05 µM (active). Consider `COCC1OC(=O)c2coc3c2C1(C)C1=C(C3=O)C2CCC(=O)C2(C)CC1OC(C)=O` (stereo not drawn), for which the Potency was 2.06 µM (active). As for `C/C=C1/CN2CC[C@]34C(=Nc5ccc(OC)cc53)C2C[C@@H]1C4(CO)C(=O)OC` (stereo partly drawn), the “viability, % of control” value was 66.3% (inactive). Regarding `CCC1(O)CCC2C3CCC4=CC(=O)CCC4C3CCC21CC` (stereo not drawn), the Potency was 14.6 µM (active). Regarding `OC1(c2ccc(Cl)cc2)c2ccccc2C2=NCCN21` (stereo not drawn), the Potency was 16.4 µM (active).

The nature of another experiment: Cellular viability qHTS for adrenocortical cancer (ACC) cell line NCI-H295R (AID 1963990).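 Also: 0% = DMSO only wells and -100% = full killing with cytotoxic reference compound; nearly all actives have a fitted effect of over 60% in size.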 The note with it: CellTiter-Glo ATP luminescence, 48 h; series mostly up to 46.1 µM; activity change, negative = viability loss: at the top concentration. In a few lines:
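Readout: CellTiter-Glo luminescence, 20 min RT. Exposure: 48 h, 37C/5% CO2. Cells: NCI-H295R, ITS-DMEM serum-free. Range: up to 46 uM. Analysis: 4PL fit, IC50 plus efficacy.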
Background: qHTS replaces the single test concentration by a dilution series.
Consider `Cn1c(COP(=O)(NCCBr)NCCBr)cnc1[N+](=O)[O-]`, for which the “activity change, negative = viability loss” value was -28.4% (inactive). On the same count and under the same terms, in the case of `OCCCBr` it was -27.7% [at 92.7 µM] (inactive); in that of `CN1C(=O)[C@@H](NC(=O)[C@H](CCC(F)(F)F)[C@H](CCC(F)(F)F)C(N)=O)N=C(c2ccccc2)c2ccccc21`, -1.69% (inactive); in that of `C[C@H]1[C@@H]2Cc3ccc(O)cc3[C@@]1(C)CCN2C`, -23.4% [at 231 µM] (inactive).
